From PubChem
In the library only some 4.3% were active in any assay of this set; here they are far more common.
ADAM10 inh = inhibits human ADAM10; AID 720582; recombinant ADAM10, EDANS/DABCYL FRET peptide cleavage, 3 h; 370,000 compounds, 0.62% hits; O14672; inhibition, % at 7 µM;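 active means inhibition above a per-campaign cutoff equal to the mean of compounds falling between control-based bounds plus 3 SD, cut at about 20% in these data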;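 further: 0% = DMSO wells while the 100% control is not disclosed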
Target sequence (O14672 214-748 limits assumed): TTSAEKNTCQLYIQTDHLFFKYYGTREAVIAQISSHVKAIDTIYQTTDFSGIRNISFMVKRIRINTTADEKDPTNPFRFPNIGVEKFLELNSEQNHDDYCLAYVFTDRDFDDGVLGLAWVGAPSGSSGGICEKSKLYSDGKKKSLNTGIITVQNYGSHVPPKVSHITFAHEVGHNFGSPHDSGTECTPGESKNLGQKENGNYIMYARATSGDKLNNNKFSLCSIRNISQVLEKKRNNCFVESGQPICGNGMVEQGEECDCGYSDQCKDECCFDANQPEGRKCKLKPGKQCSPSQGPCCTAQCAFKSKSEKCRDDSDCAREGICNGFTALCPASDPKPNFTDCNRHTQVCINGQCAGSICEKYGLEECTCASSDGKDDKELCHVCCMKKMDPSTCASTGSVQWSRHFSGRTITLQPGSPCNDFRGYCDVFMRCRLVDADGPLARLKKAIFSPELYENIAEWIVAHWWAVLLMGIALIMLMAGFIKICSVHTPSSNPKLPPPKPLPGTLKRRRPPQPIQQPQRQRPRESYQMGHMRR
NR3A LBD binder = modulates the human NR3A ligand-binding domain; NR3A LBD differential scanning fluorimetry, Tm shift; 0% = protein alone, 100% = glycine-bound protein; Tm shift relative to glycine control, % at 25 µM; 340,000 compounds, 2.5% hits; AID 1259313;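 active means melting temperature shift of at least 10% of the positive control shift, at one fixed dose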
FAS-TE inh = inhibitors of human fatty acid synthase thioesterase domain. P49327. recombinant FAS-TE, OMFH fluorogenic substrate, fluorescence endpoint. inhibition, % at 15 µM. 360,000 compounds, 0.67% hits. AID 602261;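 active means compounds whose normalised, plate-corrected inhibition of enzyme fluorescence in the single-dose primary screen is 50% or more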;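 further: 0% = DMSO with enzyme and 100% = substrate without enzyme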
ADAM17 inh = inhibits human ADAM17 | inhibition, % at 6.95 µM | recombinant ADAM17, EDANS/DABCYL FRET peptide cleavage | 370,000 compounds, 0.83% hits | P78536;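 active means inhibition above the mean of compounds lying between control limits plus 3 SD, set per campaign, cut at about 8.5% in these data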;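 further: 0% = DMSO-only wells as the low control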
HGIII-sPLA2 inh = Inhibits HGIII-sPLA2 liposome hydrolysis, primary screen; AID 743126; Q9NZ20; inhibition, % at 12.2 µM; QFRET BODIPY PC-A2 liposome hydrolysis, fluorescence; 370,000 compounds, 0.56% hits;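 active means inhibition above mean plus 3 SD of compounds lying within the high and low control bounds, cut at about 19% in these data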;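 further: 0% = median of test compound wells and 100% = no enzyme DMSO wells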
hGIII sPLA2 conf = human GIII-sPLA2 inhibition, confirmation. inhibition, % at 12.2 µM. shares compounds with HGIII-sPLA2 inh. AID 743280. recombinant hGIII-sPLA2, BODIPY PC-A2 QFRET fluorescence. 2,000 compounds, 34% hits;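 active means mean inhibition across triplicates above the hit cutoff set in the earlier primary screen, cut at about 19% in these data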;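 further: 0% = enzyme with DMSO and 100% = DMSO wells lacking enzyme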
BODIPY interf = optically interferes with 535nm fluorescence in sPLA2 counter-screen. shares compounds with HGIII-sPLA2 inh. BODIPY FL product fluorescence interference, QFRET. inhibition, % at 12.2 µM. 2,000 compounds, 8.5% hits. AID 743282;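 active means average inhibition above the solvent-only control mean plus 3 SD, cut at about 6% in these data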;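 further: 0% = DMSO with substrate plus product and 100% = DMSO with substrate alone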
BODIPY interf DR = 535nm optical interference dose response, HGIII-sPLA2 counter-screen; shares compounds with HGIII-sPLA2 inh; BODIPY FL product fluorescence interference, cell-free; IC50, µM; 240 tested, under 10 active; AID 743455;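 active means IC50 at or below 10 µM; inactive means IC50 above 10 µM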
* hit, by the source's call.

`O=C(Nc1ccc(Cl)c(Cl)c1)c1ccccc1` gave ADAM10 inh 9, NR3A LBD binder 2, FAS-TE inh 22, ADAM17 inh 6 and HGIII-sPLA2 inh -2.
`O=C(Nc1ccc(-n2ccc(C(F)(F)F)n2)cc1)Nc1cccc(Cl)c1` gave ADAM10 inh 12, FAS-TE inh 24, ADAM17 inh 6 and HGIII-sPLA2 inh -9.
Cc1cccc2sc(NNC(=O)c3ccc(S(=O)(=O)N4CCc5ccccc5C4)cc3)nc12 was read as ADAM10 inh 14, NR3A LBD binder 6, FAS-TE inh 18, ADAM17 inh 8, HGIII-sPLA2 inh 41*, hGIII sPLA2 conf 43* and BODIPY interf 7.8*.
`O=C(CSc1ccccc1)N1CCC(Oc2cccnc2)CC1` gave ADAM10 inh 4, ADAM17 inh 0 and HGIII-sPLA2 inh 1.
Screening COCCOC(=O)c1c(C)oc2ccc(NS(=O)(=O)c3ccc(C(=O)O)cc3)cc12 returned ADAM10 inh 3, NR3A LBD binder 0, FAS-TE inh -3, ADAM17 inh -2 and HGIII-sPLA2 inh -2.
`CCCNC(=O)CN(c1cccc(F)c1)S(C)(=O)=O` gave ADAM10 inh -5, NR3A LBD binder -1, FAS-TE inh -11, ADAM17 inh 0, HGIII-sPLA2 inh 20*, hGIII sPLA2 conf -4 and BODIPY interf 2.
For COc1ccc(C2C(C(=O)Nc3ccc(Cl)cc3)CCC(=O)N2c2ccc(OC)cc2)cc1 (configuration not stated) the results were ADAM10 inh 6, ADAM17 inh 5 and HGIII-sPLA2 inh -23.
O=C(CCN1C(=O)/C(=C\c2ccccc2)SC1=S)NNC(=O)c1ccccc1O was read as ADAM10 inh 3, NR3A LBD binder 12*, FAS-TE inh 13, ADAM17 inh 1, HGIII-sPLA2 inh 25*, hGIII sPLA2 conf 16 and BODIPY interf -5.
Screening Clc1ccc(-c2csc(N3CCCCCC3)n2)cc1 returned ADAM10 inh -17, NR3A LBD binder -3, FAS-TE inh 27, ADAM17 inh -10, HGIII-sPLA2 inh 23*, hGIII sPLA2 conf 27* and BODIPY interf 6.7*.
Screening CCCCNC(=O)CSc1nc(CCC)nc2ccccc12 returned ADAM10 inh -2, NR3A LBD binder -17, FAS-TE inh -1, ADAM17 inh -2 and HGIII-sPLA2 inh -2.
For O=C(Nc1ccc(Br)cc1)OCCCN1CCC2(CCCCC2)C1=O the results were ADAM10 inh -24, ADAM17 inh 0 and HGIII-sPLA2 inh 6.
`CCn1c(S(=O)(=O)O)nc2ccccc21` gave ADAM10 inh -8, NR3A LBD binder 0, FAS-TE inh -4, ADAM17 inh -5, HGIII-sPLA2 inh 20*, hGIII sPLA2 conf 0 and BODIPY interf -3.
For O=C(COC(=O)c1ccc(Cl)c(S(=O)(=O)N2CCOCC2)c1)Nc1ccc2[nH]c(=O)[nH]c2c1 the results were ADAM10 inh -2, NR3A LBD binder -1, FAS-TE inh -6, ADAM17 inh -4 and HGIII-sPLA2 inh -15.
Screening O=C(CSc1nnc(-c2cccs2)n1Cc1ccco1)Nc1ccc2c(c1)OCO2 returned ADAM10 inh 3, NR3A LBD binder 0, FAS-TE inh 2, ADAM17 inh -3 and HGIII-sPLA2 inh -6.
Cc1ccc2nc(Cl)c(/C=N/NC(=O)[C@H]3C[C@@H]3c3ccccc3)cc2c1 was read as ADAM10 inh -14, NR3A LBD binder 0, FAS-TE inh 12, ADAM17 inh -6 and HGIII-sPLA2 inh 7.
Screening CN(c1ccccc1)S(=O)(=O)c1cccc(C(=O)Nc2nccs2)c1 returned ADAM10 inh -1, NR3A LBD binder 0, FAS-TE inh 2, ADAM17 inh -2 and HGIII-sPLA2 inh -8.
Screening Cc1cccc(-c2cccc3c4c([nH]c23)[C@@H]2C[C@H](N(C)C(=O)Nc3ccccc3)[C@H]([C@H](C)O)C(=O)N2CC4)c1 returned ADAM10 inh -75, ADAM17 inh -23 and HGIII-sPLA2 inh -18.
Screening S=c1[nH]nc(CCc2ccccc2)n1-c1ccc(Cl)cc1 returned ADAM10 inh 17, NR3A LBD binder 3, FAS-TE inh -8, ADAM17 inh 8, HGIII-sPLA2 inh 24*, hGIII sPLA2 conf 32*, BODIPY interf 3 and BODIPY interf DR >122.
COc1ccc(N2C(=O)CC2(/C=C/c2ccccc2OC)C(=O)NC2CCCC2)cc1 (configuration not stated) was read as ADAM10 inh 4, NR3A LBD binder -2, FAS-TE inh 17, ADAM17 inh 1 and HGIII-sPLA2 inh -19.
Screening CC1CCCCC1NC(=O)CSC1=Nc2ccccc2C2CC=NN12 (configuration not stated) returned ADAM10 inh 0, NR3A LBD binder 2, FAS-TE inh 4, ADAM17 inh -4, HGIII-sPLA2 inh 20*, hGIII sPLA2 conf -3 and BODIPY interf -18.
CCCOc1ccc(C(=O)NC(=S)Nc2nc3ccccc3s2)cc1 was read as ADAM10 inh -12, NR3A LBD binder -1, FAS-TE inh -2, ADAM17 inh -6, HGIII-sPLA2 inh 26*, hGIII sPLA2 conf 2 and BODIPY interf -2.
CC(=O)NC(c1ccc(C(C)C)cc1)c1ccc2cccnc2c1O (configuration not stated) was read as ADAM10 inh 4, NR3A LBD binder 3, FAS-TE inh 3, ADAM17 inh 0 and HGIII-sPLA2 inh 16.
`COC(=O)[C@@H]1C(c2c(OC)cc(OC)cc2OC)=NO[C@H]1C(=O)OC` gave ADAM10 inh 0, NR3A LBD binder -4, FAS-TE inh -2, ADAM17 inh -6, HGIII-sPLA2 inh 20*, hGIII sPLA2 conf 5 and BODIPY interf -4.
Screening O=C(CSc1ccccc1)NNC(=O)c1ccccc1O returned ADAM10 inh -49, NR3A LBD binder 1, FAS-TE inh -1, ADAM17 inh -19, HGIII-sPLA2 inh 20*, hGIII sPLA2 conf 9 and BODIPY interf -3.
Cc1cccc(NC(=S)N2CCN(c3ccc(F)cc3)CC2)c1 was read as ADAM10 inh 16, NR3A LBD binder -1, FAS-TE inh -6, ADAM17 inh -4, HGIII-sPLA2 inh 26*, hGIII sPLA2 conf 11 and BODIPY interf -5.
Screening CC(C)(C)Nc1nc(Cl)nc(NC(C)(C)C)n1 returned ADAM10 inh -5, NR3A LBD binder 6, FAS-TE inh -1, ADAM17 inh -3, HGIII-sPLA2 inh 23*, hGIII sPLA2 conf 10 and BODIPY interf -10.
For CC(C)c1cc(C(=O)NNC(=S)NCc2ccco2)c(O)c(C(C)C)c1 the results were ADAM10 inh -3, NR3A LBD binder 19*, FAS-TE inh 13, ADAM17 inh 4, HGIII-sPLA2 inh 51*, hGIII sPLA2 conf 57*, BODIPY interf 4 and BODIPY interf DR >122.
